The record followed here is PubChem BioAssay (NCI).

A short description of assay [1]: NCI Yeast Anticancer Drug Screen. Data for the rad50 strain (AID 155).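 Also: 0% = growth of vehicle-only cultures of the same strain.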 Particulars: S. cerevisiae rad50 strain growth inhibition; at 50.0 µM; hits give high values. The procedure, abridged: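 A DNA repair-deficient yeast mutant serves as the test organism; compound-induced growth inhibition is calculated against vehicle-treated cells.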
A short description of assay [2]: NCI Yeast Anticancer Drug Screen. Data for the mec2-1 strain (AID 157). The conditions noted are these: S. cerevisiae mec2-1 strain, at 50.0 µM, hits give high values. The procedure, abridged: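 mec2-1 yeast strain, carrying an alteration in DNA damage repair or cell cycle control, was exposed to compounds; growth inhibition was measured relative to vehicle-treated controls.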

A short description of assay [3]: NCI Yeast Anticancer Drug Screen. Data for the sgs1 mgt1 strain (AID 161).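 Also: 0% = growth of cultures given vehicle only.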 The conditions noted are these: S. cerevisiae sgs1 mgt1 strain, at 50.0 µM, hits give high values. In outline: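 Yeast cells carrying a defined DNA-repair defect were exposed to test compounds. Growth inhibition was measured relative to vehicle-treated controls.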
Assay [4] can be described thus: NCI Yeast Anticancer Drug Screen. Data for the cln2 rad14 strain (AID 165).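 Also: 0% = growth equal to vehicle treated cultures.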 The conditions noted are these: S. cerevisiae cln2 rad14 strain, at 50.0 µM, hits give high values. In outline: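 Yeast carrying cln2 and rad14 alterations (cell cycle control and DNA damage repair) were exposed to compounds. Growth inhibition was measured against vehicle-treated controls.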

The nature of assay [5]: NCI Yeast Anticancer Drug Screen. Data for the bub3 strain (AID 167). The conditions noted are these: S. cerevisiae bub3 mutant strain, at 50.0 µM, hits give high values. The procedure, abridged:
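Inhibition values come from growth of compound-treated mutant yeast normalised to vehicle-treated controls.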

Assay [6] can be described thus: NCI Yeast Anticancer Drug Screen. Data for the mlh1 rad18 strain (AID 175). The conditions noted are these: S. cerevisiae mlh1 rad18 strain growth inhibition; at 50.0 µM; hits give high values. The procedure, abridged: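 Growth inhibition of the yeast strain was measured after compound exposure and expressed relative to vehicle-treated controls. The strain carries defined defects in DNA damage repair.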

SMILES strings stand for the structures. About 79,000 compounds went through this panel and 15% of them were active in at least one assay; those are over-represented in the sample as a whole. Values without a mark were called inactive. Active and inactive are the calls of the source. Rule as the data show it: active = growth inhibition above about 70%; inactive = the rest.

Regarding `O=C1CC2C3CC4(OCCO4)C4C3CC2C14` (stereo unspecified), the growth inhibition in assay [1] was 8.25%; in assay [2] it was 2.45%; in assay [3], 3%; in assay [4], 8.65%; in assay [5], 2.1%; in assay [6], 5.8%.
As to `Cc1c(Cl)cccc1NC(=O)Oc1ccccc1Cc1ccccc1`, the growth inhibition was -0.8% in assay [1]; 43.1% in assay [2]; 40% in assay [3]; -2.7% in assay [4]; 67.5% in assay [5]; 52.2% in assay [6].
In the case of `Cc1cc2nc3c(=O)[nH]c(=O)nc-3n(CC(O)C(O)C(O)C(O)CO)c2cc1C` (stereo unspecified), the growth inhibition in assay [1] was 33.5%; in assay [2] it was 3.2%; in assay [3] it was -14.4%; in assay [4], 7.05%; in assay [5] it was -7.7%; in assay [6], 23.2%.
Turning to `CCOc1c2c(nn(C)c1=O)Oc1ccccc1N2CCCN1CCOCC1`, the growth inhibition in assay [1] is -27.6%; in assay [2] it was -0.25%; in assay [3] it was -18.1%; in assay [4] it was 2.3%; in assay [5] it was 3.95%; in assay [6], -4.6%.
`CC(=O)OCC1OC(n2ccc(=O)[nH]c2=O)CC1N=[N+]=[N-]` (stereo unspecified): the growth inhibition in assay [1] is -25.1%; in assay [2], 8.7%; in assay [3], 1.05%; in assay [4] it was -48.3%; in assay [5], 13.3%; in assay [6], 0.35%.
As for `Cc1ccc(S(=O)(=O)N/N=C(\C(=N/OCc2ccccc2)c2ccccc2)c2ccccc2)cc1`, the growth inhibition is 43.4% in assay [1]; -3.75% in assay [2]; 27.6% in assay [3]; 14.8% in assay [4]; 10.8% in assay [5]; 9.65% in assay [6].
Turning to `COc1ccc(S(=O)(=O)c2ccc(F)cc2)cc1`, the growth inhibition in assay [1] was -22.1%; in assay [2] it was -14.2%; in assay [3], -3.65%; in assay [4], -5.8%; in assay [5], -12.7%; in assay [6], -21.4%.
As to `Cc1ccc(C2(C)CC[C@@H]3C[C@@]32C)c(O)c1` (stereo partly specified), the growth inhibition is 91.2% (active) in assay [1]; 93.8% (active) in assay [2]; 93.5% (active) in assay [3]; 92.2% (active) in assay [4]; 92.7% (active) in assay [5]; 91.8% (active) in assay [6].
On to `O=[N+]([O-])c1ccc(N2CCN=N2)cc1`, for which the growth inhibition in assay [1] is -24.2%; in assay [2], -14.6%; in assay [3] it was -15.2%; in assay [4], 2.35%; in assay [5] it was -14.2%; in assay [6], -6.75%.
In the case of `OC1c2ccccc2-c2ccc(NCc3ccc4c(c3)OCO4)cc21` (stereo unspecified), the growth inhibition in assay [1] was 48.8%; in assay [2], -11.2%; in assay [3] it was 17.4%; in assay [4], -5.2%; in assay [5], -4.1%; in assay [6], 19.4%.
Consider `C[N+](C)(C)CBr`, for which the growth inhibition is 36.8% in assay [1]; -11% in assay [2]; -21.5% in assay [3]; -40.6% in assay [4]; 4.75% in assay [5]; -37.2% in assay [6].
`c1ccc(N/N=C2/CSCc3ccccc32)cc1`: the growth inhibition in assay [1] is 93.2% (active); in assay [2], 68.8%; in assay [3], 91.5% (active); in assay [4], 74.2% (active); in assay [5] it was 80.8% (active); in assay [6], 94.4% (active).
Consider `CC1=CC(=O)c2cccc(NC3=NCCO3)c21`, for which the growth inhibition in assay [1] is -31.3%; in assay [2], -20.8%; in assay [3], -2.95%; in assay [4] it was -28.9%; in assay [5], -2%; in assay [6], -29.2%.
For `CC(C)CN(CC#N)CC(C)C`, the growth inhibition in assay [1] was -31.8%; in assay [2], -26.9%; in assay [3], -34.5%; in assay [4] it was 15.1%; in assay [5], -49.1%; in assay [6], -50%.
Consider `NNC(=O)CC(=O)N(C(=O)/C=C/c1ccccc1)c1ccc(Cl)cc1`, for which the growth inhibition in assay [1] is -11.9%; in assay [2], -16.9%; in assay [3] it was 15.1%; in assay [4] it was 24%; in assay [5], -14.5%; in assay [6], 19.4%.
Consider `CC12CCC3c4ccc(O)cc4CCC3C1CC(OC1OC(C(=O)O)C(O)C(O)C1O)C2O` (stereo unspecified), for which the growth inhibition is 31.6% in assay [1]; 5.9% in assay [2]; 13.5% in assay [3]; 2.4% in assay [4]; 2.4% in assay [5]; 22.2% in assay [6].
Regarding `CC(=O)Nc1ccccc1NOC(=O)c1ccccc1NC(C)=O`, the growth inhibition in assay [1] is -3.1%; in assay [2], -8.9%; in assay [3], 4.45%; in assay [4] it was 32.7%; in assay [5], 25.1%; in assay [6] it was 18.1%.
For `[CH3][Sn]([CH3])([N](c1ccccn1)c1ccccn1)[N](c1ccccn1)c1ccccn1`, the growth inhibition in assay [1] was -8.85%; in assay [2], 2.7%; in assay [3], 17%; in assay [4], -17.3%; in assay [5], -1.65%; in assay [6], -21.4%.
Take `COc1cc(CNC(=O)NCCCl)cc(OC)c1OC`: the growth inhibition was -5.55% in assay [1]; 1.2% in assay [2]; -3.2% in assay [3]; -3.45% in assay [4]; -1% in assay [5]; 2.7% in assay [6].
For the compound `CC1(C)CC(=O)NC1=O`, the growth inhibition in assay [1] was 30.8%; in assay [2] it was 2%; in assay [3], 8.55%; in assay [4], -0.2%; in assay [5], -19%; in assay [6], 9.3%.
Take `Nc1cccc(Br)n1`: the growth inhibition in assay [1] was 16.1%; in assay [2], -4.9%; in assay [3], 0.45%; in assay [4] it was -51.7%; in assay [5], 7.1%; in assay [6], 4.9%.
